Pf Dd2 growth: qHTS Primary assay for Inhibitors of Plasmodium falciparum Dd2 growth in vitro; 4.3% of 120,000 active; Potency, µM (top dose mostly 28.9 µM), for the others: at the top dose activity, negative = inhibition, usual class: inhibitors; P. falciparum Dd2 growth, SYBR Green, 72 h; active means well fitted inhibition curve with a large enough effect;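 further: plate controls were DMSO vehicle for no effect and reference drug for full effect; nearly all actives have a fitted effect of over 65% in size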
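Readout: SYBR Green fluorescence, 485 nm excitation, 535 nm emission, after ~16 h lysis at 37C. Before that, Dd2-infected red cells (2.5% hematocrit) grew 72 h with compound, 29 uM top final concentration.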
* marks the source's active call; other numbers are inactive results; [ ] = remark or other dose. This excerpt belongs to a sample that is enriched for hits. Potency means the concentration at half of the fitted maximal effect.

For CN(CC1CCN(CCc2cccc(F)c2)CC1)C(=O)COc1cccnc1 the results were Pf Dd2 growth -25%.
Cc1ccc(C(=O)N2CCCCCC2c2nnc(-c3ccccc3)o2)cn1 (stereo not drawn) was read as Pf Dd2 growth -16%.
Screening c1ccc(Nc2cc3c(cn2)CN(Cc2ncc[nH]2)CCN3)cc1 returned Pf Dd2 growth 7%[44.1 µM].
Screening O=C(c1ccc2c(c1)N(Cc1ccc(F)cc1)C(=O)c1ccccc1S2(=O)=O)N1CCN(Cc2ccccc2)CC1 returned Pf Dd2 growth inactive.
For COc1ccc(N2C(=O)C3(CCCCC3)C2C(=O)NCCN2CCc3ccccc3C2)cc1 (stereo not drawn) the results were Pf Dd2 growth 8.9µM*.
`FC(F)(F)c1ccc(CN2CCC3(CC2)CC(c2cccnc2)=NO3)cc1` gave Pf Dd2 growth inactive.
`CNCCN1C(=O)CC[C@H]2CN(C(=O)CCN3CCCCO3)CC[C@H]21` gave Pf Dd2 growth 0%.
Screening CC(=O)N1CC2(CCCN2C2COC2)Cc2ccccc21 (stereo not drawn) returned Pf Dd2 growth 3%[44.1 µM].
`CCOC(=O)c1c(NC(=O)c2ccccc2C)sc2c1CCCC2` gave Pf Dd2 growth 2%.
`O=C(CN1CCOCC1)N1CCC(N2C(=O)C3(CCCCC3)C2c2ccccc2)CC1` (stereo not drawn) gave Pf Dd2 growth inactive.
Screening COc1ccc(NC(=O)O[C@@H]2CC[C@]3(C)C(CC[C@@H](O)[C@H]3CC(=O)N3CCC[C@H]3CO)[C@]2(C)CO)cc1 (stereo partly drawn) returned Pf Dd2 growth -21%.
For CCOC(=O)c1ccc2c(c1)N(CC(=O)Nc1cc(F)ccc1F)C(=O)c1ccccc1S2 the results were Pf Dd2 growth -26%.
For CC(C)CN(CC1CN(C(=O)c2ccccc2Cl)CCO1)C(=O)c1cccc(F)c1 (stereo not drawn) the results were Pf Dd2 growth -29%.
For CCCN(C(=O)C(=O)Nc1ccc2nc3n(c(=O)c2c1)CCCCC3)c1ccc(OCC)cc1 the results were Pf Dd2 growth -16%.
O=C(c1cccc(Cl)c1)N1CC(CNc2cccnc2)C2(C1)CN(c1ccccc1)C2 (stereo not drawn) was read as Pf Dd2 growth 13µM*.
`Cc1c(C)n(Cc2ccc(F)cc2)c2ccc(C(=O)N3CCN(c4ccc(Cl)cc4)CC3)cc12` gave Pf Dd2 growth -19%.
For COc1cccc(-c2cc(C3CCN(C(=O)Nc4ccccc4F)CC3)[nH]n2)c1 the results were Pf Dd2 growth -4%.
For O=[S+]1([O-])NC2(CCN(Cc3ccncc3)C2)CNc2ccccc21 (stereo not drawn) the results were Pf Dd2 growth 5%.
For COc1ccc(N2Cc3c(NCc4ccc(F)cc4)ncnc3N(C)CC2=O)cc1 the results were Pf Dd2 growth inactive.
`Cc1nc(Cn2nc(C3CCCNC3)n(-c3ccccc3)c2=O)cs1` (stereo not drawn) gave Pf Dd2 growth -16%.
COc1cc(F)ccc1-c1cc(-c2c(C)noc2C)c2cncn2c1 was read as Pf Dd2 growth 3.5µM*.
`COc1ccc(-c2nc3c(c(=O)[nH]2)CCNC3)cc1` gave Pf Dd2 growth -10%.
Screening COCCC(=O)N1CCCC1c1nc(C2CCOCC2)no1 (stereo not drawn) returned Pf Dd2 growth 27%.
`Cc1cccnc1CN(C)c1ccc(C(=O)NCc2noc(C(C)C)n2)cn1` gave Pf Dd2 growth -9%.
Screening O=C(c1cc(C2CC2)no1)N1C[C@@H](CN2CCCCC2)[C@@H](CO)C1 returned Pf Dd2 growth -2%.
For COc1ccc(NC(=O)c2nnn3cc(C)[nH]c(=O)c23)cc1OC the results were Pf Dd2 growth -16%.
CC(=O)Nc1ccc(CN2CC(N3CCc4ccccc43)C2)cc1 was read as Pf Dd2 growth -12%.
CN1CCC(N[C@@H]2CO[C@H](CNC(=O)c3cccs3)[C@H]2O)CC1 was read as Pf Dd2 growth 4%[44.1 µM].
CCOC(=O)C1=C(CN2CCN(c3cc(C)ccc3C)CC2)NC(=O)NC1c1ccc(Cl)cc1 (stereo not drawn) was read as Pf Dd2 growth 10µM*.
CSCCCN1CCC(Oc2ccc3ncccc3c2)(C(=O)O)CC1 was read as Pf Dd2 growth -14%.
`CN1CCN(Cc2nc(C3(O)CCN(Cc4ccc(C(F)(F)F)cc4)CC3)cs2)CC1` gave Pf Dd2 growth inactive.
Screening CCN1c2cc(C(=O)NCc3cc(OC)ccc3OC)ccc2C(=O)N2CCCCC21 (stereo not drawn) returned Pf Dd2 growth -4%.
`Cc1oc(-c2cccc(Oc3ccccc3)c2)nc1CN1CC[C@H](N(C)C)C1` gave Pf Dd2 growth -13%.
Screening Cc1nc2cccnc2n1CC1CCCN(S(=O)(=O)c2ccc3c(c2)CCC3)C1 (stereo not drawn) returned Pf Dd2 growth -28%.
O=C(NCc1ccc(C(F)(F)F)cc1)C1CCCN(c2nc3ncccc3o2)C1 (stereo not drawn) was read as Pf Dd2 growth inactive.
For CCCc1cnc2c(c1SCC(=O)Nc1cccc(C)c1C)c(=O)n(C)c(=O)n2C the results were Pf Dd2 growth 1%.
Screening CCc1ccc(CNC(=O)c2ccc3c(c2)nc2n3CCC(C)C2)cc1 (stereo not drawn) returned Pf Dd2 growth 13%.
`O=C(C1CCC1)N1CC(Oc2ccccc2-c2nc(-c3cnccn3)no2)C1` gave Pf Dd2 growth 10µM*.
For COc1ccc(/C=C/c2nc(C#N)c(NCc3ccc(C)cc3)o2)cc1OC the results were Pf Dd2 growth -20%.
For COc1ccc(NC(=O)c2ccc3c(c2)OCCN(C2CCC2)C3)c(F)c1 the results were Pf Dd2 growth inactive.
O=C(c1ccccn1)N1CCC(Oc2ccc(-c3noc(-c4ccccc4)n3)cc2)C1 (stereo not drawn) was read as Pf Dd2 growth inactive[5.79 µM].
For CCOc1ccccc1C(=O)N1CCCC2(C1)NC(=O)N(Cc1ccc(Cl)cc1)C2=O (stereo not drawn) the results were Pf Dd2 growth inactive.
O=C(Nc1ccc2c(N3CCCC3)ncnc2c1)c1cc(F)ccc1F was read as Pf Dd2 growth 3.2µM*.
Screening Cc1nc(N2CCCC2)c2c(C(=O)N3CCN(c4ccc(F)cc4)CC3)c(C)oc2n1 returned Pf Dd2 growth -9%.
O=C(C1CCCC1)N1CC2(CCN(Cc3ccc(Cl)cc3)C2)Cc2ccccc21 (stereo not drawn) was read as Pf Dd2 growth 14µM*.
`COc1ccc(Nc2c(-c3ccco3)nc3cccc(C)n23)cc1` gave Pf Dd2 growth -18%.
For Cn1cccc1C(=O)NC[C@H]1O[C@@H](CO)[C@@H](O)[C@H]1N1CCOCC1 the results were Pf Dd2 growth inactive.
COC(=O)c1c(NC(=O)c2ccc(S(=O)(=O)N3CCCCC3C)cc2)sc2c1CCN(C(C)C)C2 (stereo not drawn) was read as Pf Dd2 growth 11µM*.
CN(CCO)C[C@@H]1CN(C(=O)c2ccc3c(c2)CCC3)C[C@@H]1CO was read as Pf Dd2 growth -10%.
CCOc1cc(CNC(=O)C2CCN(c3nc4ccccc4[nH]3)CC2)cc(OCC)c1OCC was read as Pf Dd2 growth 29%.
COc1cccc(N2C(=O)NC(=NC3CCCCC3)C23CCN([S+](=O)([O-])c2cccs2)CC3)c1 was read as Pf Dd2 growth -15%.
COc1ccc(-c2ccc3c(c2)C(=O)N2CC[C@H](NC(=O)c4cccs4)[C@H]2C(=O)N3)cc1 was read as Pf Dd2 growth -1%.
CCCNC(=O)C(NC(=O)c1ccc(C)cc1)C1CCN(C(=O)c2ccc(F)cc2)CC1 (stereo not drawn) was read as Pf Dd2 growth inactive.

Source: PubChem BioAssay
